Values joined by “and” are separate entries in the source; they are usually repeats but may differ in a detail not shown here. Identical values can stand only once. Among all 5,500 compounds or so, about 2,000 (36%) were called active. Roughly 18% stayed inconclusive and do not appear here. Cut-off read from the data, not from the text of the source: active = normalized growth mostly below about 0.91 (no sharp cut-off); inconclusive = no clear call, values can overlap the other calls; inactive = mostly above about 0.92. The list shows a part of the results.
Test: chemical genetic growth profiling, strain panel (AID 1159580);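 note: tested at 20 µM; growth read once vehicle control cultures reached saturation at 30 °C; 1 = growth at the plate median or of vehicle wells; lower values mean less growth of the strain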
Conditions: S. cerevisiae deletion strains, growth OD

Measured: normalized growth

COc1ccc(C(=O)N2CCCC2=O)cc1
inactive: locus YAL013W, strain DEP1, hits give low values 0.971 | locus YAL021C, strain ccr4, hits give low values 0.981 | locus YAL026C, strain drs2, hits give low values 0.976 | locus YAL030W, strain snc1, hits give low values 0.956 | locus YAL040C, strain CLN3, hits give low values 1.01 | locus YBL061C, strain skt5, hits give low values 0.962 | locus YBR009C, strain hhf1, hits give low values 0.969 | locus YBR021W, strain FUR4, hits give low values 1.05 | locus YBR023C, strain chs3, hits give low values 0.967 | locus YBR171W, strain sec66, hits give low values 0.96 | locus YBR229C, strain ROT2, hits give low values 0.953 | locus YBR231C, strain swc5, hits give low values 0.967 | locus YBR279W, strain paf1, hits give low values 0.987 | locus YCL011C, strain gbp2, hits give low values 0.946 | locus YCL016C, strain dcc1, hits give low values 0.976 | locus YCL029C, strain bik1, hits give low values 0.983 | locus YCL061C, strain MRC1, hits give low values 0.974 | locus YCL069W, strain vba3, hits give low values 0.985 | locus YCR088W, strain abp1, hits give low values 0.981 | locus YDL005C, strain med2, hits give low values 0.974 | locus YDL035C, strain GPR1, hits give low values 0.984 | locus YDL040C, strain nat1, hits give low values 0.984 | locus YDL074C, strain BRE1, hits give low values 0.961 | locus YDL101C, strain DUN1, hits give low values 0.952 | locus YDL134C, strain PPH21, hits give low values 0.993 | locus YDL185W, strain tfp1, hits give low values 0.964 | locus YDL192W, strain arf1, hits give low values 0.983 | locus YDR001C, strain nth1, hits give low values 0.97 | locus YDR069C, strain doa4, hits give low values 0.968 | locus YDR101C, strain arx1, hits give low values 0.989 | locus YDR137W, strain rgp1, hits give low values 0.967 | locus YDR150W, strain NUM1, hits give low values 0.968 | locus YDR159W, strain sac3, hits give low values 0.968 | locus YDR162C, strain NBP2, hits give low values 0.968 | locus YDR195W, strain ref2 1 | locus YDR297W, strain sur2, hits give low values 0.967 | locus YDR318W, strain mcm21, hits give low values 0.996 | locus YDR334W, strain swr1, hits give low values 0.939 | locus YDR335W, strain msn5, hits give low values 0.975 | locus YDR388W, hits give low values 0.999 | locus YDR392W, strain spt3, hits give low values 0.929 | locus YDR502C, strain sam2, hits give low values 0.995 | locus YEL003W, strain gim4, hits give low values 0.981 | locus YEL037C, strain rad23, hits give low values 0.979 | locus YEL061C, strain CIN8 (second series), hits give low values 0.971 | locus YEL061C, strain CIN8, hits give low values 0.983 | locus YER002W, strain NOP16, hits give low values 1 | locus YER015W, strain faa2, hits give low values 0.979 | locus YER016W, strain bim1, hits give low values 0.984 | locus YER110C, hits give low values 0.985 | locus YER111C, strain swi4, hits give low values 0.978 | locus YER155C, strain BEM2 (second series), hits give low values 0.974 | locus YER155C, strain BEM2, hits give low values 0.995 | locus YER167W, strain BCK2, hits give low values 0.983 | locus YFR010W, strain ubp6, hits give low values 0.962 | locus YGL078C, strain dbp3, hits give low values 0.985 | locus YGL086W, strain mad1, hits give low values 0.987 | locus YGL167C, strain pmr1, hits give low values 0.96 | locus YGL173C, strain kem1, hits give low values 0.961 | locus YGL227W, strain vid30, hits give low values 0.971 | locus YGL240W, strain doc1, hits give low values 0.992 | locus YGL248W, strain PDE1, hits give low values 0.977 | locus YGL253W, strain hxk2, hits give low values 0.976 | locus YGR078C, strain PAC10, hits give low values 0.973 and 1 | locus YGR135W, strain pre9, hits give low values 0.981 | locus YGR229C, strain SMI1, hits give low values 0.994 and 1.02 | locus YGR252W, strain gcn5, hits give low values 1.05 | locus YHR013C, strain ard1, hits give low values 0.962 | locus YHR027C, strain rpn1, hits give low values 0.956 | locus YHR030C, strain SLT2, hits give low values 0.992 | locus YHR079C, strain IRE1 (second series), hits give low values 0.991 | locus YHR094C, strain hxt1, hits give low values 0.991 | locus YHR129C, strain ARP1, hits give low values 0.992 | locus YHR142W, strain chs7, hits give low values 0.91 | locus YHR200W, strain rpn10, hits give low values 0.989 | locus YIL066C, strain RNR3, hits give low values 0.986 | locus YIL073C, strain SPO22, hits give low values 1.01 | locus YIL125W, strain kgd1, hits give low values 0.992 | locus YIR030C, strain dcg1, hits give low values 0.981 | locus YJL092W, strain hpr5, hits give low values 0.975 | locus YJL095W, strain BCK1 (second series), hits give low values 0.973 | locus YJL095W, strain BCK1, hits give low values 1 | locus YJL115W, strain asf1, hits give low values 0.957 | locus YJL129C, strain trk1, hits give low values 1.01 | locus YJL134W, strain LCB3, hits give low values 0.977 | locus YJL154C, strain vps35, hits give low values 0.975 | locus YJL164C, strain tpk1, hits give low values 0.985 | locus YJL166W, strain qcr8, hits give low values 0.945 | locus YJL168C, strain set2, hits give low values 0.992 | locus YJL187C, strain SWE1 (second series), hits give low values 0.98 | locus YJL187C, strain SWE1, hits give low values 0.975 | locus YJR043C, strain POL32, hits give low values 1
